# Data: the supplement of paper PMC8728848
# The entries come from a sample that favours the strongest signals as a whole.
# Assays:
# Test in all cases: glycan array binding signal (z-score within array); higher = stronger binding
# Conditions in all cases: glycan notation: IUPAC condensed, linker removed
# [1] = molecular target: Fuc(a1-2)Gal(b1-3)GalNAc(a1-3)[Fuc(a1-2)]Gal(b1-4)GlcNAc
# Summary of the method: (§1)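 Arrays were curated from the Consortium for Functional Glycomics database, 3228 in total, and kept only where the protein sequence was available. Binding is expressed as a within-array Z-score. This score was averaged across arrays of the same protein sequence at different concentrations or buffers and across linkers, and negative values can be read as non-binding.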
# [2] = molecular target: Fuc(a1-2)Gal(b1-3)GlcNAc(b1-3)GalNAc
# Summary of the method: as §1
# [3] = molecular target: Fuc(a1-2)Gal(b1-3)GlcNAc(b1-3)[Neu5Ac(a2-6)Gal(b1-4)GlcNAc(b1-6)]Gal(b1-4)Glc
# Summary of the method: as §1
# [4] = molecular target: Fuc(a1-2)Gal(b1-3)[Fuc(a1-4)]GlcNAc
# Summary of the method: as §1
# [5] = molecular target: Fuc(a1-2)Gal(b1-4)GlcNAc(b1-2)Man(a1-3)[Fuc(a1-2)Gal(b1-4)GlcNAc(b1-2)Man(a1-6)]Man(b1-4)GlcNAc(b1-4)[Fuc(a1-6)]GlcNAc
# Summary of the method: as §1
# [6] = molecular target: Fuc(a1-2)Gal(b1-4)GlcNAc(b1-2)[Fuc(a1-2)Gal(b1-4)GlcNAc(b1-4)]Man(a1-3)[Fuc(a1-2)Gal(b1-4)GlcNAc(b1-2)Man(a1-6)]Man(b1-4)GlcNAc(b1-4)GlcNAc
# Summary of the method: as §1
# [7] = molecular target: Fuc(a1-2)Gal(b1-4)GlcNAc(b1-3)Gal(b1-4)GlcNAc(b1-2)Man(a1-3)[Fuc(a1-2)Gal(b1-4)GlcNAc(b1-3)Gal(b1-4)GlcNAc(b1-2)Man(a1-6)]Man(b1-4)GlcNAc(b1-4)GlcNAc
# Summary of the method: as §1
# [8] = molecular target: Fuc(a1-2)Gal(b1-4)GlcNAc6S
# Summary of the method: as §1
# [9] = molecular target: Fuc(a1-2)Gal(b1-4)[Fuc(a1-3)]GlcNAc(b1-3)Gal(b1-4)[Fuc(a1-3)]GlcNAc
# Summary of the method: as §1
# [10] = molecular target: Fuc(a1-2)Gal(b1-4)[Fuc(a1-3)]GlcNAc(b1-3)Gal(b1-4)[Fuc(a1-3)]GlcNAc(b1-3)Gal(b1-4)[Fuc(a1-3)]GlcNAc
# Summary of the method: as §1
# Fuc(a1-2)[Gal(a1-3)]Gal = molecular target: Fuc(a1-2)[Gal(a1-3)]Gal
# Summary of the method: as §1
# [11] = molecular target: Fuc(a1-2)[Gal(a1-3)]Gal(b1-3)GlcNAc(b1-6)GalNAc
# Summary of the method: as §1
# [12] = molecular target: Fuc(a1-2)[Gal(a1-3)]Gal(b1-4)GlcNAc
# Summary of the method: as §1
# [13] = molecular target: Fuc(a1-2)[GalNAc(a1-3)]Gal(b1-3)GlcNAc(b1-6)GalNAc
# Summary of the method: as §1
# [14] = molecular target: Fuc(a1-2)[GalNAc(a1-3)]Gal(b1-4)GlcNAc(b1-3)Gal(b1-4)GlcNAc(b1-3)Gal(b1-4)GlcNAc
# Summary of the method: as §1
# [15] = molecular target: Fuc(a1-3)[Gal(b1-4)]GlcNAc(b1-3)Gal(b1-4)[Fuc(a1-3)]GlcNAc(b1-3)Gal(b1-4)[Fuc(a1-3)]GlcNAc
# Summary of the method: as §1
# [16] = molecular target: Fuc(a1-3)[GalNAc(b1-4)]GlcNAc
# Summary of the method: as §1
# Gal(a1-3)Gal = molecular target: Gal(a1-3)Gal
# Summary of the method: as §1
# [17] = molecular target: Gal(a1-3)Gal(b1-3)[Fuc(a1-4)]GlcNAc(b1-2)Man(a1-3)[Gal(a1-3)Gal(b1-3)[Fuc(a1-4)]GlcNAc(b1-2)Man(a1-6)]Man(b1-4)GlcNAc(b1-4)GlcNAc
# Summary of the method: as §1
# Gal(a1-4)Gal(b1-4)Glc = molecular target: Gal(a1-4)Gal(b1-4)Glc
# Summary of the method: as §1
# [18] = molecular target: Gal(a1-4)Gal(b1-4)GlcNAc(b1-3)Gal(b1-4)Glc
# Summary of the method: as §1
# Gal(b1-3)Gal(b1-4)GlcNAc = molecular target: Gal(b1-3)Gal(b1-4)GlcNAc
# Summary of the method: as §1
# [19] = molecular target: Gal(b1-3)GalNAc(a1-3)[Fuc(a1-2)]Gal(b1-4)Glc
# Summary of the method: as §1
# [20] = molecular target: Gal(b1-3)GlcNAc(b1-2)Man(a1-3)[Gal(b1-3)GlcNAc(b1-2)Man(a1-6)]Man(b1-4)GlcNAc(b1-4)[Fuc(a1-6)]GlcNAc
# Summary of the method: as §1
# [21] = molecular target: Gal(b1-3)GlcNAc(b1-2)Man(a1-3)[GlcNAc(b1-4)][Gal(b1-3)GlcNAc(b1-2)Man(a1-6)]Man(b1-4)GlcNAc(b1-4)GlcNAc
# Summary of the method: as §1
# Gal(b1-4)GlcNAc(b1-2)Man = molecular target: Gal(b1-4)GlcNAc(b1-2)Man
# Summary of the method: as §1
# [22] = molecular target: Gal(b1-4)GlcNAc(b1-2)Man(a1-3)[GlcNAc(b1-2)Man(a1-6)]Man(b1-4)GlcNAc(b1-4)GlcNAc
# Summary of the method: as §1
# [23] = molecular target: Gal(b1-4)GlcNAc(b1-3)Gal(b1-3)GalNAc
# Summary of the method: as §1
# Gal3S6S(b1-4)GlcNAc = molecular target: Gal3S6S(b1-4)GlcNAc
# Summary of the method: as §1
# [24] = molecular target: GalNAc(b1-4)GlcNAc(b1-3)GalNAc(b1-4)GlcNAc
# Summary of the method: as §1
# GlcA(b1-3)Gal = molecular target: GlcA(b1-3)Gal
# Summary of the method: as §1
# [25] = molecular target: GlcNAc(a1-4)Gal(b1-4)GlcNAc(b1-3)Gal(b1-4)Glc
# Summary of the method: as §1
# [26] = molecular target: GlcNAc(b1-2)Man(a1-3)[GlcNAc(b1-4)][GlcNAc(b1-2)Man(a1-6)]Man(b1-4)GlcNAc(b1-4)GlcNAc
# Summary of the method: as §1
# [27] = molecular target: GlcNAc(b1-2)[GlcNAc(b1-6)]Man(a1-6)[GlcNAc(b1-2)Man(a1-3)]Man(b1-4)GlcNAc(b1-4)[Fuc(a1-6)]GlcNAc
# Summary of the method: as §1
# [28] = molecular target: GlcNAc(b1-3)Gal(b1-4)GlcNAc(b1-3)Gal(b1-4)GlcNAc(b1-2)Man(a1-3)[GlcNAc(b1-3)Gal(b1-4)GlcNAc(b1-3)Gal(b1-4)GlcNAc(b1-2)Man(a1-6)]Man(b1-4)GlcNAc(b1-4)GlcNAc
# Summary of the method: as §1
# GlcNAc(b1-3)Man = molecular target: GlcNAc(b1-3)Man
# Summary of the method: as §1
# Kdn(a2-3)Gal(b1-4)GlcNAc = molecular target: Kdn(a2-3)Gal(b1-4)GlcNAc
# Summary of the method: as §1
# [29] = molecular target: Man(a1-2)Man(a1-3)[Man(a1-2)Man(a1-6)]Man(a1-6)[Man(a1-2)Man(a1-2)Man(a1-3)]Man
# Summary of the method: as §1
# [30] = molecular target: Neu5Ac(a2-3)Gal(b1-3)GalNAc
# Summary of the method: as §1
# [31] = molecular target: Neu5Ac(a2-3)Gal(b1-3)[Fuc(a1-4)]GlcNAc(b1-3)Gal(b1-3)[Fuc(a1-4)]GlcNAc
# Summary of the method: as §1
# [32] = molecular target: Neu5Ac(a2-3)Gal(b1-3)[Neu5Ac(a2-6)]GalNAc
# Summary of the method: as §1
# [33] = molecular target: Neu5Ac(a2-3)Gal(b1-4)GlcNAc(b1-3)Gal(b1-4)GlcNAc(b1-3)[Neu5Ac(a2-3)Gal(b1-4)GlcNAc(b1-3)Gal(b1-4)GlcNAc(b1-6)]GalNAc
# Summary of the method: as §1
# [34] = molecular target: Neu5Ac(a2-3)Gal(b1-4)GlcNAc(b1-3)[Neu5Ac(a2-3)Gal(b1-4)GlcNAc(b1-6)]GalNAc
# Summary of the method: as §1
# [35] = molecular target: Neu5Ac(a2-3)Gal(b1-4)[Fuc(a1-3)]GlcNAc(b1-6)[Neu5Ac(a2-3)Gal(b1-3)]GalNAc
# Summary of the method: as §1
# [36] = molecular target: Neu5Ac(a2-3)Gal(b1-4)[Fuc(a1-3)]GlcNAc6S
# Summary of the method: as §1
# [37] = molecular target: Neu5Ac(a2-3)GalNAc(b1-4)GlcNAc
# Summary of the method: as §1
# [38] = molecular target: Neu5Ac(a2-6)Gal(b1-4)GlcNAc
# Summary of the method: as §1
# [39] = molecular target: Neu5Ac(a2-6)Gal(b1-4)GlcNAc(b1-2)Man(a1-3)[Neu5Ac(a2-3)Gal(b1-4)GlcNAc(b1-2)Man(a1-6)]Man(b1-4)GlcNAc(b1-4)GlcNAc
# Summary of the method: as §1
binder,measurement,setting,value
LecB PA14 (Pseudomonas aeruginosa) (protein) MATQGVFTLPANTQFGVTAFANSAGTQTVNVQVNNETVATFTGQSTNNAIIGSKVLNSGGGGKVQILVSVNGRSSDLVSAQVILANELNFALVGSEDSTDNDYNDAVVVINWPLG,glycan array binding signal (z-score),[1],0.586
same,glycan array binding signal (z-score),[2],0.422
same,glycan array binding signal (z-score),[3],0.308
same,glycan array binding signal (z-score),[4],2.93
same,glycan array binding signal (z-score),[5],2.75
same,glycan array binding signal (z-score),[6],4.68
same,glycan array binding signal (z-score),[7],7.45
same,glycan array binding signal (z-score),[8],-0.469
same,glycan array binding signal (z-score),[9],10.2
same,glycan array binding signal (z-score),[10],7.29
same,glycan array binding signal (z-score),Fuc(a1-2)[Gal(a1-3)]Gal,-0.002
same,glycan array binding signal (z-score),[11],-0.543
same,glycan array binding signal (z-score),[12],-0.7
same,glycan array binding signal (z-score),[13],-0.191
same,glycan array binding signal (z-score),[14],-0.182
same,glycan array binding signal (z-score),[15],4.17
same,glycan array binding signal (z-score),[16],5.42
same,glycan array binding signal (z-score),Gal(a1-3)Gal,-0.72
same,glycan array binding signal (z-score),[17],2.54
same,glycan array binding signal (z-score),Gal(a1-4)Gal(b1-4)Glc,-0.633
same,glycan array binding signal (z-score),[18],0.061
same,glycan array binding signal (z-score),Gal(b1-3)Gal(b1-4)GlcNAc,-0.517
same,glycan array binding signal (z-score),[19],-0.227
same,glycan array binding signal (z-score),[20],0.647
same,glycan array binding signal (z-score),[21],0.447
same,glycan array binding signal (z-score),Gal(b1-4)GlcNAc(b1-2)Man,-0.837
same,glycan array binding signal (z-score),[22],0.016
same,glycan array binding signal (z-score),[23],-0.179
same,glycan array binding signal (z-score),Gal3S6S(b1-4)GlcNAc,-0.745
same,glycan array binding signal (z-score),[24],-0.272
same,glycan array binding signal (z-score),GlcA(b1-3)Gal,0.136
same,glycan array binding signal (z-score),[25],-0.506
same,glycan array binding signal (z-score),[26],-0.629
same,glycan array binding signal (z-score),[27],-0.125
same,glycan array binding signal (z-score),[28],0.43
same,glycan array binding signal (z-score),GlcNAc(b1-3)Man,-0.123
same,glycan array binding signal (z-score),Kdn(a2-3)Gal(b1-4)GlcNAc,-0.618
same,glycan array binding signal (z-score),[29],5.22
same,glycan array binding signal (z-score),[30],-0.314
same,glycan array binding signal (z-score),[31],3.3
same,glycan array binding signal (z-score),[32],-0.618
same,glycan array binding signal (z-score),[33],-0.427
same,glycan array binding signal (z-score),[34],-0.521
same,glycan array binding signal (z-score),[35],-0.054
same,glycan array binding signal (z-score),[36],0.335
same,glycan array binding signal (z-score),[37],-0.298
same,glycan array binding signal (z-score),[38],-0.39
same,glycan array binding signal (z-score),[39],-0.741
